# Where a name gives a salt, the structure may show the parent alone. The campaign covered roughly 5,800 compounds. About 620 (11%) showed activity. The entries come from a sample that favours actives as a whole. A number with no mark means an inactive call.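 The calls were made as follows: active = score above a cut-off or among the top three wells of a plate; in these data no inactive exceeds 0.85.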
# System: primary human hepatic stellate cells (donor 1)
# Assay: scaled lipid accumulation score (0 = DMSO-like, 1 = nortriptyline-like); higher = stronger HSC inactivation (lipid re-accumulation), active = hit call of the paper
# Settings: 48 h
# [1] = library stock concentration: 3.33 mM
# [2] = library stock concentration: 10 mM
# [3] = library stock concentration: 1 mM
# [4] = library stock concentration: 80 uM
# [5] = library stock concentration: 400 uM
structure (smiles),measurement,setting,value
COc1ccc2cc3[n+](cc2c1OC)CCc1cc2c(cc1-3)OCO2 [Berberine HCl],scaled lipid accumulation score,[1],≤ 0
same,scaled lipid accumulation score,[2],≤ 0
C[n+]1cc2c3c(ccc2c2ccc4cc5c(cc4c21)OCO5)OCO3 [Sanguinarine chloride],scaled lipid accumulation score,[2],0.196
C[n+]1cc2c3c(ccc2c2ccc4cc5c(cc4c21)OCO5)OCO3 [Sanguinarine sulfate],scaled lipid accumulation score,library stock concentration: 4.7 mM,0.693
same,scaled lipid accumulation score,[2],0.287
COc1ccc2cc3[n+](cc2c1OC)CCc1cc2c(cc1-3)OCO2 [Berberine chloride],scaled lipid accumulation score,,≤ 0
same,scaled lipid accumulation score,[2],≤ 0
C[n+]1cc2c3c(ccc2c2ccc4cc5c(cc4c21)OCO5)OCO3 [Sanguinarine],scaled lipid accumulation score,,0.869 (active)
CC#CCC(C)C(=O)/C=C/[C@@H]1[C@H]2C/C(=C/CCCC(=O)O)C[C@H]2C[C@H]1O (some centres not stated) [15-keto Iloprost],scaled lipid accumulation score,[3],≤ 0
CC(C)OC(=O)CCC/C=C\C[C@@H]1[C@@H](/C=C/C(=O)COc2cccc(C(F)(F)F)c2)[C@H](O)C[C@@H]1O [15-keto Fluprostenol isopropyl ester],scaled lipid accumulation score,[3],≤ 0
CC1CC2C3CCC4=CC(=O)C=CC4(C)C3(F)C(O)CC2(C)C1C(=O)CO (configuration not stated),scaled lipid accumulation score,[2],≤ 0
CNC(=O)CN1CCC(Oc2cc3c(Nc4cccc(Cl)c4F)ncnc3cc2OC)CC1 [AZD8931 (Sapitinib)],scaled lipid accumulation score,[1],0.28
same,scaled lipid accumulation score,[2],0.713
COc1cc2ncnc(Nc3ccc(F)c(Cl)c3)c2cc1NC(=O)C=CCN1CCCCC1 [listing 1 of 2 here],scaled lipid accumulation score,library stock concentration: 2 mM,0.903 (active)
same,scaled lipid accumulation score,[2],1.47 (active)
COc1cc2ncnc(Nc3ccc(F)c(Cl)c3)c2cc1NC(=O)C=CCN1CCCCC1 [listing 2 of 2 here],scaled lipid accumulation score,[1],1.08 (active)
COc1cc2ncnc(Nc3ccc(F)c(Cl)c3)c2cc1NC(=O)/C=C/CN1CCCCC1,scaled lipid accumulation score,[4],≤ -0.016
same,scaled lipid accumulation score,[5],0.274
same,scaled lipid accumulation score,[2],0.219
O=C1/C(=C/c2cccs2)CCC/C1=C\c1cccs1,scaled lipid accumulation score,[2],≤ 0
CC(=O)N1CCN(c2ccc(OCC3COC(Cn4ccnc4)(c4ccc(Cl)cc4Cl)O3)cc2)CC1 (configuration not stated) [Ketoconazole],scaled lipid accumulation score,,0.131
same,scaled lipid accumulation score,[1],0.086
CC(=O)N1CCN(c2ccc(OCC3COC(Cn4ccnc4)(c4ccc(Cl)cc4Cl)O3)cc2)CC1 (configuration not stated),scaled lipid accumulation score,[2],0.048
CC(=O)Oc1c(C)c(C)c2c(c1C)CCC(C)(CCCC(C)CCCC(C)CCCC(C)C)O2 (stereo not drawn) [Alpha-tochopheryl acetate],scaled lipid accumulation score,[2],0.117
O=C1NC(=O)c2c1c1c3ccccc3[nH]c1n1cncc21 [Isogranulatimide],scaled lipid accumulation score,[1],≤ 0
CCCCC[C@H](O)/C=C/[C@@H]1[C@@H](C/C=C\CCCC(=O)OC(C)C)[C@@H](O)C[C@H]1O [Prostaglandin F2.alpha. isopropyl ester],scaled lipid accumulation score,[3],≤ 0
O=C(O)CC/C=C\C[C@H]1CO[C@@H](c2ccccc2Cl)O[C@H]1c1ccccc1O,scaled lipid accumulation score,[2],≤ 0
C=C1/C(=C\C=C2/CCC[C@]3(C)[C@@H]([C@H](C)CCCC(C)(C)O)CC[C@@H]23)C[C@@H](O)C[C@@H]1O,scaled lipid accumulation score,[2],≤ 0
C=C1C(=CC=C2CCC[C@]3(C)[C@@H]([C@H](C)CCCC(C)C)CC[C@@H]23)C[C@@H](O)C[C@@H]1O [Alfacalcidol],scaled lipid accumulation score,[2],1.03 (active)
"C=C1/C(=C\C=C2/CCC[C@]3(C)[C@@H]([C@H](C)CCCC(C)(C)O)CC[C@@H]23)C[C@@H](O)C[C@@H]1O [1?,25-Dihydroxyvitamin D3]",scaled lipid accumulation score,[3],0.004
C=C1/C(=C\C=C2/CCC[C@]3(C)[C@@H]([C@H](C)CCCC(C)(C)O)CC[C@@H]23)C[C@@H](O)C[C@@H]1O [Calcitriol],scaled lipid accumulation score,[1],≤ 0
same,scaled lipid accumulation score,library stock concentration: 4.8 mM,0.018
same,scaled lipid accumulation score,[2],≤ 0
C=C1/C(=C\C=C2/CCC[C@]3(C)[C@@H]([C@H](C)CCCC(C)C)CC[C@@H]23)C[C@@H](O)C[C@@H]1O [Alfacalcidol],scaled lipid accumulation score,[1],≤ 0
same,scaled lipid accumulation score,library stock concentration: 5 mM,≤ -0.006
O=C(c1cc2cc(O)ccc2[nH]1)c1cc2cc(O)ccc2[nH]1 [Flt-3 Inhibitor II],scaled lipid accumulation score,[1],≤ 0
Nc1ccccc1NC(=O)c1ccc(CNc2nccc(-c3cccnc3)n2)cc1 [Mocetinostat (MGCD0103)],scaled lipid accumulation score,[1],0.974 (active)
O=C(Nc1ccc(Cl)cc1)c1ccccc1NCc1ccncc1 [VEGF Receptor Tyrosine Kinase Inhibitor II],scaled lipid accumulation score,[1],≤ 0
Nc1ccccc1NC(=O)c1ccc(CNc2nccc(-c3cccnc3)n2)cc1 [Mocetinostat],scaled lipid accumulation score,[4],≤ 0
same,scaled lipid accumulation score,[5],≤ 0
Nc1ccccc1NC(=O)c1ccc(CNC(=O)OCc2cccnc2)cc1 [Entinostat (MS-275)],scaled lipid accumulation score,[1],0.152
same,scaled lipid accumulation score,[2],0.418

# Source: the supplement of paper PMC9135407
